In PubChem BioAssay (EPA / NIEHS):
Results filed as inconclusive are left out. Activity calls are given as the source filed them. The calls were made as follows, unless noted: active = hit-call score of the fitted dose curve at least 0.9, where 1 is the maximum; inconclusive = response in the unintended direction; inactive = score below 0.9.

What was measured:
[1] = Tanguay_ZF_120hpf_TR_legacy: (Legacy) Oregon State University Tanguay Lab 120 Hour Post-fertilization zebrafish Assay for Touch Response (AID 2283667)
Procedure, shortened: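 Tropical 5D wild-type zebrafish embryos were exposed statically in sealed, foil-covered plates at 28C until 120 hpf, with 0.64% (vol/vol) final DMSO. Touch response was scored as present or absent; embryos that died were not scored.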

[2] = Tanguay_ZF_120hpf_ActivityScore_legacy: (Legacy) Oregon State University Tanguay Lab 120 Hour Post-fertilization zebrafish Assay Score for Activity (AID 2283742);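 as to AC50: static exposure from 6 hpf until 120 hpf at 28 °C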
Procedure, shortened: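 Tropical 5D wild-type zebrafish embryos, dechorionated with pronase at 4 hpf, were exposed singly from 6 hpf to 120 hpf statically at 28C in 0.64% DMSO. Malformations and mortality were scored as binary by brightfield, with the activity score combining 18 morphology components.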

[3] = CCTE_Padilla_ZF_144hpf_TERATOSCORE: (Legacy) CCTE's 144 Hour Post-fertilization zebrafish Assay Teratoscore, Padilla Lab (AID 2283679; active = hit-call score of the fitted dose curve at least 0.9, where 1 is the maximum; inactive = score below 0.9;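 as to AC50: zebrafish embryos with chorions exposed by immersion from 6-8 hpf to 5 dpf with daily renewal; teratogenicity score from eye scoring of death hatching and malformations at 144 hpf; higher score means more developmental defects relative to DMSO baseline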)
Procedure, shortened: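 Larvae scored by eye at 144 hpf for death, hatching and malformations after a day in clean Hanks'. Before that, daily-renewed exposure at 80 uM (0.4% DMSO, 26C) from roughly 6-8 hpf through 5 dpf, 4 embryos per chemical.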

Structure (SMILES): O=C(O)c1ccccc1-n1cc(C(=O)O)c(=O)c2cc(Nc3c(F)cc(F)cc3Cl)c(Cl)cc21
- outcome [1]: inactive
- outcome [2]: inactive

Structure (SMILES): CCN(Cc1cccnc1)C(=O)c1cccc(Cl)c1[C@]1(C)C(=O)N(Cc2ccc(OC)cc2OC)c2ccc(Cl)cc21
- outcome [1]: inactive
- AC50 [3]: 5.26 µM (active)
- AC50 [2]: 32.5 µM (active)

Structure (SMILES): CC[C@@H]1C[C@H](N(Cc2cc(C(F)(F)F)cc(C(F)(F)F)c2)C(C)=O)c2cc(C(F)(F)F)ccc2N1C(=O)OC(C)C
- outcome [2]: inactive

Structure (SMILES): CCCCOC(=O)CC(CC(=O)OCCCC)(OC(C)=O)C(=O)OCCCC
- outcome [1]: inactive
- AC50 [3]: 4.96 µM (active)
- outcome [2]: inactive

Structure (SMILES): CCCCCCCCCCCO
- outcome [1]: inactive
- AC50 [3]: 62.4 µM (active)
- outcome [2]: inactive

Structure (SMILES): CCCC(=O)OCCC(C)C
- outcome [2]: inactive

Structure (SMILES): Cc1ncc(CO)c(CO)c1O
- outcome [1]: inactive
- outcome [3]: inactive
- outcome [2]: inactive

Structure (SMILES): CC1=CC(=O)/C(=C(/C)O)C(=O)O1
- outcome [3]: inactive
- outcome [2]: inactive
